A selection: hits, their analogues and other compounds. The true share with any hit is near 1.8%.
Gli-Sufu antag: antagonists of Gli-Sufu signaling | Sufu-KO-LIGHT fibroblasts, Gli luciferase reporter luminescence | inhibition, % at 5 µM | hit rate 0.74% among 340,000 | AID 588413;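 active = inhibition above about 55%, limit read from the data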;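 also: 0% = DMSO-treated cells and 100% = wells with medium but no cells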
Beta cell apopt: blocks beta cell apoptosis. INS-1E cytokine-induced death, ATP luminescence, 48 h; percent of positive-control rescue, neutral wells zero. protection from apoptosis, % (no concentration beside the values). hit rate 0.8% among 300,000. AID 435005;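 active = Every replicate reaches about 75%, or at least half do and their mean reaches it too, limit read from the data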;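 also: 0% = cytokine-treated negative control wells and 100% = positive control rescue; higher means more ATP so stronger rescue from cytokine killing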
697 NFkB inh: lowers PMA/ionomycin-induced NF-kB signal in 697 B cells. 697 B-cell NF-kB luciferase reporter, 16 h. inhibition, % at 4 µM. hit rate 0.33% among 330,000. AID 435022; in the data active = inhibition above about 35%
Jurkat NFkB inh: lowers PMA/ionomycin-induced NF-kB signal in Jurkat cells | PMA/ionomycin-induced NF-kB luciferase reporter, luminescence | inhibition, % at 4 µM | hit rate 0.53% among 330,000; in the data active = inhibition above about 50%
Jurkat NFkB conf: inhibitors of the PMA/ionomycin-induced NF-kB reporter in Jurkat cells, retest; shares compounds with Jurkat NFkB inh; inhibition, % at 4 µM; Jurkat NF-kB luciferase, 16 h; hit rate 27% among 2,700;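 active = inhibition reaching about 45% at 4 µM in either replicate, limit read from the data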;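 also: plate controls were PMA/ionomycin stimulated DMSO wells for no effect and unstimulated DMSO wells for full effect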
Numbers without * were called inactive; x = not tested or not shown.

SMILES | Gli-Sufu antag | Beta cell apopt | 697 NFkB inh | Jurkat NFkB inh | Jurkat NFkB conf
O=C(c1cccc(N2CCCC2=O)c1)N1CCN(c2ccc(F)cc2)CC1 | 1.7 | -8.5 | 13.1 | 1.9 | x
Cc1ccc(CN=C(N)Nc2nc(C)cc(C)n2)cc1 | -2.5 | 8.7 | -38.8 | 72.9* | 17.2
CCOC(=O)CCCCC(=O)c1[nH]c(=O)[nH]c1CN1CCOCC1 | 8.4 | -9.3 | 0.8 | 0.5 | x
COc1ccc(CCNC(=O)c2ccccc2NC(=O)C2=C(C)OCCS2)c(OC)c1 | 5.3 | 1.0 | -10.3 | 0.5 | x
CCN1CCN(CCC(=O)Nc2ccc(Br)cc2)CC1 | 5.9 | -3.0 | 1.1 | -4.8 | x
COc1ccc(-c2cc3nc4c(c(=O)n3[nH]2)CCC4)cc1 | -52.0 | -1.3 | -77.9 | -39.2 | x
O=S(=O)(Nc1ccccc1)c1ccc(-c2cnc(C3CC3)o2)cc1 | 4.8 | 3.4 | -113.3 | 52.7* | 34.7
COc1cccc(C(=O)Nc2ccccc2)c1 | -58.8 | -7.0 | 15.7 | -36.7 | x
CNC(=O)c1ccc(Nc2nnc(-c3ccc(O)cc3)c3ccccc23)cc1 | -13.3 | x | -9.0 | -4.3 | x
Nc1nc(-c2ccccc2)nc2sc3c(c12)CCCC3 | -106.6 | 3.0 | -244.3 | -162.0 | -155.8
O=C(/C=C\Nc1cccc(F)c1)c1cccs1 | -53.4 | 0.2 | -177.2 | -174.3 | -54.2
Cc1ccc(CC(=O)N/N=C/c2ccc3c(c2)OCO3)cc1 | -33.4 | -1.0 | -35.6 | -55.3 | x
COc1ccccc1/C=C/C=N/NC(=O)CN1CCN(S(=O)(=O)c2ccc(C)cc2)CC1 | 12.9 | -0.6 | -17.1 | 12.4 | x
COc1ccc(-c2cn3ccccc3n2)cc1 | -77.6 | 5.7 | -133.2 | -122.4 | x
COCCNC(=O)CSc1nc2cc3c(cc2c(=O)n1CCCC(=O)NCc1ccc(OC)cc1)OCO3 | 6.0 | -0.1 | 19.0 | -23.3 | x
O=C(O)c1cc([N+](=O)[O-])ccc1NCCc1ccccc1 | 4.0 | -3.0 | 10.3 | 10.1 | x
NC(=O)c1ccc(C(=O)N/N=C/c2cccc(Oc3ccccc3)c2)cc1 | -1.1 | 5.6 | -8.7 | -0.8 | x
Cc1cc(NC(=S)NC(=O)c2ccccc2)ccc1-c1cc2ccccc2oc1=O | -2.2 | 17.0 | -23.6 | 59.1* | 4.1
COc1ccc(CN(C)S(=O)(=O)c2nnc(NC(=O)c3ccccc3Br)s2)cc1 | -4.4 | 4.2 | 1.9 | 15.1 | x
Cc1cccc(-n2ncc3c(N4CC(C)CC(C)C4)ncnc32)c1 (configuration not stated) | -106.1 | x | -198.7 | -166.4 | -106.7
O=C(c1ccccc1)c1ccc(Cn2cc(-c3ccccc3)nn2)cc1 | 22.7 | 68.2 | -26.0 | -1.9 | x
CC(=O)c1cccc(NC(=O)c2cnn3ccccc23)c1 | -55.4 | 4.8 | -59.2 | -84.2 | x
Cc1ccnc(NS(=O)(=O)c2ccc(NC(=O)Cc3ccc(Cl)cc3)cc2)n1 | 0.9 | -2.0 | 0.0 | -5.7 | x
COc1ccc2oc(C(=O)OCC(=O)N3CCN(S(=O)(=O)c4ccccc4)CC3)c(C)c2c1 | 2.2 | 0.5 | 21.1 | 0.6 | x
CCCCCC/C=C/c1ccc([C@H]2[C@H]3C=CC[C@@H](C)[C@@H]3C(=O)N2Cc2ccccc2)c(F)c1 | 4.4 | 6.1 | 13.8 | 8.5 | x
SMILES | Gli-Sufu antag | Beta cell apopt | 697 NFkB inh | Jurkat NFkB inh | Jurkat NFkB conf
O=C(Nc1ccc(Cl)cn1)c1ccc2c(Cl)c3c(nc2c1)CCC3 | x | 0.7 | -168.3 | -157.3 | -93.0
Cc1cccc(N2CCN(C(=O)c3cccc(N4CCCC4=O)c3)C(C)C2)c1 (configuration not stated) | 6.2 | 7.2 | -14.4 | 55.8* | 16.9
C#CCOCCOCCOCCNc1nc(N2CCN(C(=O)CCCCCCCCCCNC(=O)[C@H](CCCCN)n3cc(C)nn3)CC2)nc(N2CCN(C(=O)CCCCCCCCCCNC(=O)[C@@H]([C@H](C)O)n3cc(C)nn3)CC2)n1 | 9.5 | 9.7 | -3.5 | 10.1 | x
Cc1ccc2oc(C(=O)N3CCN(CCO)CC3)c(C)c2c1 | -4.0 | x | -5.9 | -6.6 | x
O=C(Nc1ccc(S(=O)(=O)N2CCOCC2)cc1)c1ccc(CN2CCc3ccccc3C2)cc1 | -10.9 | 123.4* | 30.5 | 76.6* | 74.2*
CN(C/C(O)=C(\C#N)c1ccccc1)C1CCCCC1 | -4.0 | 2.3 | 4.6 | 0.0 | x
O=C(Nc1ccc(Cc2ccncc2)cc1)c1ccc(S(=O)(=O)N2CCCC2)cc1 | 41.6 | x | 3.2 | 50.2* | 47.1*
Cc1ccc(C(O)(CNCc2ccccc2)c2ccccc2)cc1 (configuration not stated) | 6.4 | 8.1 | -7.8 | 14.2 | x
CCOc1ccc(S(=O)(=O)N2CCN=C2c2ccccc2)cc1 | -0.2 | 4.7 | -65.1 | 54.2* | 12.3
CC(C(=O)Nc1ccccc1C(=O)N1CCOCC1)N(c1ccc(Cl)cc1)S(C)(=O)=O (configuration not stated) | 2.2 | -16.3 | 6.0 | -1.8 | x
C=C(C)C1CC=C(C)C(=NNC(=O)c2ccncc2)C1 (configuration not stated) | -0.4 | x | x | x | x
COc1ccc(C(=O)Nc2cccc(C(=O)N/N=C/c3ccc(OC)cc3OC)c2)cc1 | -4.0 | -2.4 | -14.3 | 56.6* | 1.9
COc1ccc(NC(=O)COc2cc(C)cc(C)c2)cc1S(=O)(=O)N1CCCCC1 | -3.8 | -4.2 | -54.3 | 56.6* | 23.2
C(=N\Nc1nc(-c2ccccn2)nc2ccccc12)/c1ccccc1 | x | 91.6* | -29.7 | 101.0* | 15.4
CCN(CC)c1ccc(C(=O)NNC(=O)CCNC(=O)c2ccccc2)cc1 | x | -2.9 | -6.9 | -20.4 | x
Cc1ccc2cc(/C=N/NC(=O)c3ccc(F)cc3)c(Cl)nc2c1 | 3.1 | -6.1 | 19.2 | 7.4 | x
COc1ccccc1NC(=O)CCN1C(=O)c2ccccc2C1=O | 1.9 | 0.8 | 6.1 | -6.7 | x
CCOc1ccc(OCC)c(NC(=O)CN2CCN(c3cccc(C)c3)CC2)c1 | 3.3 | 10.8 | 7.5 | 20.0 | x
CC(=O)Oc1ccc2c(c1)C(=O)c1ccccc1CO2 | -4.3 | -0.2 | -13.0 | -23.9 | x
CC1CN(c2ncnc3c2cnn3-c2ccc(Cl)cc2)CC(C)O1 (configuration not stated) | -59.0 | 3.4 | -196.5 | -187.3 | -70.8
C#CCOCCOCCOCCNc1nc(N2CCN(C(=O)[C@H]([C@@H](C)CC)n3cc(CCC(=O)O)nn3)CC2)nc(N2CCN(C(=O)[C@H](Cc3ccc(O)cc3)n3cc(CCO)nn3)CC2)n1 | 16.2 | x | x | x | x
O=C(O)CSc1ccc(Oc2ccc(SCC(=O)O)cc2)cc1 | 3.0 | -2.6 | 1.3 | 14.7 | x
O=C(N/N=C/c1cccc(O)c1)c1ccc2c(c1)OCCO2 | -76.6 | 3.8 | -73.8 | -90.3 | x
Cc1nn(CC(=O)OCC(=O)NCCc2ccc(F)cc2)c(C)c1[N+](=O)[O-] | 3.9 | -2.1 | -5.1 | 3.5 | x
CCOC(=O)c1ccc(NC(=O)CNC(=O)C2CCCCC2)cc1 | -2.5 | -0.3 | 13.6 | 10.7 | x
Cc1ccc(C(=O)/C=C/c2ccc(-c3ccc(C)cc3)o2)cc1 | -21.1 | -3.1 | -38.8 | -1.7 | x
O=[N+]([O-])c1ccc(C2=NN(CCO)C(=Nc3ccc(OC(F)(F)F)cc3)SC2)cc1 | -10.6 | -10.3 | -0.3 | 74.6* | 11.4
COc1cc(/C=C/c2ccc3cccc(O)c3n2)cc(OC)c1OC | 17.9 | 33.0 | -182.0 | 96.7* | 35.0

Assay outcomes: PubChem BioAssay, several laboratories
